Data: PubChem BioAssay (EPA / NIEHS)
Results filed as inconclusive are left out. Calls of active or inactive are those of the source. Rule for the calls, unless noted: active = hit-call score of the fitted dose curve at least 0.9, where 1 is the maximum; inactive = score below 0.9.

Experiments:
PGR (gene 5241) [1] = biological target: PGR (gene 5241) (UniProt P06401); assay: TOX21_PR_BLA_Followup_Agonist_ratio: Tox21 HEK293 Progesterone Receptor (PR) Agonism Beta-lactamase Follow-Up Assay, Ratio (AID 2283933; active = hit-call score of the fitted dose curve at least 0.9, where 1 is the maximum)
Summary of the method: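 PR-UAS-bla HEK293T cells (GAL4-UAS beta-lactamase reporter) in medium with 2% charcoal-stripped FBS received compounds after 6 hr at 37C, then incubated 16 hr. LiveBLAzer FRET substrate added, 2 hr room temperature; cleaved/uncleaved (ch2/ch1) ratio fitted upward versus DMSO.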

PGR (gene 5241) [2] = biological target: PGR (gene 5241) (UniProt P06401); assay: TOX21_PR_BLA_Followup_Antagonist_ratio: Tox21 HEK293 Progesterone Receptor (PR) Antagonism Beta-lactamase Follow-Up Assay, Ratio (AID 2283934; active = hit-call score of the fitted dose curve at least 0.9, where 1 is the maximum)
Summary of the method: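 PR-UAS-bla HEK293T cells in medium with 2% charcoal-stripped FBS were treated with compounds plus 1 nM (final) promegestone (R5020) for 16 hr at 37C. LiveBLAzer B/G FRET substrate was then added for 2 h at room temperature; signal is cleaved/uncleaved substrate ratio versus DMSO.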

[3] = TOX21_PR_BLA_Followup_Agonist_viability: Viability Assessment in the Tox21 HEK293 Progesterone Receptor (PR) Agonism Beta-lactamase Follow-Up Assay (AID 2283935; active = hit-call score of the fitted dose curve at least 0.9, where 1 is the maximum;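 note: signal loss means lower viability so actives are cytotoxic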)
Summary of the method: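 PR-UAS-bla HEK293T cells in 2% charcoal-stripped FBS medium, compound added after 6 hr plating, 16 hr at 37C/5% CO2. After bla FRET read, CellTiter-Glo added; luminescence read after 30 min at room temperature; signal loss marks cytotoxicity.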

[4] = CEETOX_H295R_OHPROG_noMTC: CeeTox H295R High-throughput Steroidogenesis Assay for OH-Progesterone (OHPROG), maximum tolerated concentration (MTC) filtered results only (AID 2283914); details: actives raise or lower the signal
Summary of the method: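 Forskolin 10 uM, 48 h prestim → test cmpd in DMSO (0.1% final), 48 h → medium MTBE extraction → LC-MS/MS quant of 17alpha-OH-progesterone. Bidirectional fit vs DMSO; no MTT-based MTC filtering.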

[5] = CEETOX_H295R_CORTISOL_noMTC: CeeTox H295R High-throughput Steroidogenesis Assay for Cortisol, maximum tolerated concentration (MTC) filtered results only (AID 2283916); details: actives raise or lower the signal
Summary of the method: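 Cortisol secretion measured by LC-MS/MS after 48 h chemical treatment (final 0.1% DMSO) of forskolin-primed (10 uM, 48 h) H295R cells; gain or loss fitted relative to DMSO, without maximum-tolerated-concentration filtering.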

[6] = CEETOX_H295R_CORTIC_noMTC: CeeTox H295R High-throughput Steroidogenesis Assay for Corticosterone (CORTIC), maximum tolerated concentration (MTC) filtered results only (AID 2283917); details: actives raise or lower the signal
Summary of the method: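 Following OECD 456 with minor changes, H295R cultures received 10 uM forskolin for 48 h, then test chemical at 0.1% DMSO for 48 h. Media steroids were extracted and measured by LC-MS/MS.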

[7] = CEETOX_H295R_DOC_noMTC: CeeTox H295R High-throughput Steroidogenesis Assay for DOC, maximum tolerated concentration (MTC) filtered results only (AID 2283918); details: actives raise or lower the signal
Summary of the method: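 11-Deoxycorticosterone secreted by human adrenal H295R cells quantified by HPLC-MS/MS after 48 h chemical exposure (0.1% DMSO), following 48 h 10 uM forskolin prestimulation. Concentrations not filtered by MTT-derived MTC; bidirectional fitting.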

[8] = CEETOX_H295R_ESTRADIOL_noMTC: CeeTox H295R High-throughput Steroidogenesis Assay for Estradiol, maximum tolerated concentration (MTC) filtered results only (AID 2283919); details: actives raise or lower the signal
Summary of the method: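 H295R human adrenal cells pre-stimulated 48 h with 10 uM forskolin, then exposed 48 h to chemical (0.1% DMSO final). Estradiol in medium measured by HPLC-MS/MS after MTBE extraction and dansyl derivatization; bidirectional fit versus DMSO, concentrations not MTT-filtered.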

[9] = CEETOX_H295R_PROG_noMTC: CeeTox H295R High-throughput Steroidogenesis Assay for Progesterone (PROG), maximum tolerated concentration (MTC) filtered results only (AID 2283920); details: actives raise or lower the signal
Summary of the method: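 H295R cells; forskolin 10 uM x 48 h prestim; test cpd 48 h, 0.1% DMSO final; media progesterone via LC-MS/MS; bidirectional fit vs DMSO; no MTT-based MTC filter applied.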

[10] = CEETOX_H295R_ESTRONE_noMTC: CeeTox H295R High-throughput Steroidogenesis Assay for Estrone, maximum tolerated concentration (MTC) filtered results only (AID 2283921); details: actives raise or lower the signal
Summary of the method: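 H295R cells prestimulated 48 h with 10 uM forskolin, then exposed 48 h to chemical in 0.1% DMSO; medium estrone measured by HPLC-MS/MS after MTBE extraction and dansyl derivatization, fitted bidirectionally versus DMSO without MTT-based MTC filtering.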

Chain of PGR (gene 5241) (P06401 whole entry, looked up, the tested form may be a part): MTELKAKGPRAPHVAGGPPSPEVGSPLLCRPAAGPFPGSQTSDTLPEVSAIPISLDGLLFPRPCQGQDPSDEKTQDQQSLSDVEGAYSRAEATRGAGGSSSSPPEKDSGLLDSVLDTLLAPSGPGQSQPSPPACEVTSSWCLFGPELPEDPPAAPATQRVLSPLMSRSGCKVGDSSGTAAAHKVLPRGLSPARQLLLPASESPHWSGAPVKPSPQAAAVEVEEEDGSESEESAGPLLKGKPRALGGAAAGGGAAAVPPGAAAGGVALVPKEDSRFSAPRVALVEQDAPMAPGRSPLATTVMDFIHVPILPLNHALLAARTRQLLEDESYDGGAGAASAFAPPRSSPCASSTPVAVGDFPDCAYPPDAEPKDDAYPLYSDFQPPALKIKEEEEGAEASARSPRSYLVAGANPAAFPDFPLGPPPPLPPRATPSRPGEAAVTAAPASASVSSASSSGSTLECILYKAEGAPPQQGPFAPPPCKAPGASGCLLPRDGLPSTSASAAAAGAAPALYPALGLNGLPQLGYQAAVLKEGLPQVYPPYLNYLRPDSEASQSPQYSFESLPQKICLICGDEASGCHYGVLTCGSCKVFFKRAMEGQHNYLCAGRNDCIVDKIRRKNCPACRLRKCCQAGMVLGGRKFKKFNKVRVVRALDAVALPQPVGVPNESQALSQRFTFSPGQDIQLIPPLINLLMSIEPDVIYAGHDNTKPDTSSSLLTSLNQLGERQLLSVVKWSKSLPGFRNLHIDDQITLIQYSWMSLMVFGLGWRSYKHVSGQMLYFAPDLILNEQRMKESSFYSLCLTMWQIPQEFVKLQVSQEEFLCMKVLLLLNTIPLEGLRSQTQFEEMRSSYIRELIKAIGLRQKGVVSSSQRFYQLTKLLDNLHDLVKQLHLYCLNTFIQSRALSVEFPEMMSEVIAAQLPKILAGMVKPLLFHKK

## CC(C)(c1ccc(O)cc1)c1ccc(O)cc1
PGR (gene 5241) [1]
  outcome: inactive
PGR (gene 5241) [2]
  AC50: 32.9 µM (active)
[3]
  outcome: inactive

## CC(C)CCCCCCc1ccc(O)cc1
PGR (gene 5241) [2]
  outcome: inactive
[3]
  outcome: inactive

## C[C@]12C[C@H](O)[C@H]3[C@@H](CCC4=CC(=O)CC[C@@]43C)[C@@H]1CC[C@@H]2C(=O)CO
[3]
  outcome: inactive

## COC(=O)c1ccccc1C(=O)O
[4]
  outcome: inactive
[5]
  outcome: inactive
[6]
  outcome: inactive
[7]
  outcome: inactive
[8]
  outcome: inactive
[9]
  outcome: inactive
[10]
  outcome: inactive

## CCCCC(CC)COC(=O)c1ccccc1C(=O)O (configuration not stated)
[4]
  outcome: inactive
[5]
  outcome: inactive
[6]
  outcome: inactive
[7]
  outcome: inactive
[9]
  outcome: inactive

## C[C@]12CC[C@@H]3c4ccc(O)cc4C[C@@H](CCCCCCCCCS(=O)CCCC(F)(F)C(F)(F)F)[C@H]3[C@@H]1CC[C@@H]2O (some centres not stated)
PGR (gene 5241) [1]
  outcome: inactive
PGR (gene 5241) [2]
  AC50: 4.06 µM (active)

## O=C(c1ccc(O)cc1O)c1ccc(O)cc1O
PGR (gene 5241) [1]
  outcome: inactive
PGR (gene 5241) [2]
  AC50: 58.1 µM (active)
